Results on 90 molecules are retold here after PubChem BioAssay AID1662 (Broad Institute, 2009).

Molecules are shown by their SMILES. The whole screen tested about 300,000 compounds, of which about 4,000 (1.3%) were called active. Only a selection was taken, and actives are over-represented in it overall. Unmarked numbers belong to inactive results.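 The calls were made as follows: active = mean replicate score, as percent of positive control median, at least 50; inconclusive = mean below 50 but one replicate at or above 50; inactive = mean and every replicate below 50.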

The experiment in a line: S. pyogenes SKKanGAS growth inhibitors in kanamycin, primary screen, streptokinase expression inhibitor project, SKKanGAS strain, BacTiter-Glo luminescence (AID 1662).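 Also: strain carries kanamycin resistance gene driven by streptokinase promoter and grows in 40 µg/ml kanamycin; loss of luminescence reflects streptokinase promoter inhibition or plain growth inhibition; 0% = median of DMSO wells and 100% = positive control at its reference dose.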 The following applies: 6 h, at 7.5 µM, stronger effect = higher value.
As to `CCc1ccc2c(c1)C1(NN=C(c3ccccc3)S1)C(=O)N2` (stereo not given), the inhibition was 96.7% (active).

Turning to `Cc1ccsc1CNn1cnnc1SCc1ccccc1F`, the inhibition is -0.394%.

Regarding `Cc1ccc(C2(c3ccc(C)cc3)NC(=O)N(Cc3c(C)noc3C)C2=O)cc1`, the inhibition was 4.44%.

With `COc1ccc(-n2cc(-c3ccccc3)c3c(=S)nc[nH]c32)cc1`, the inhibition was 54.1% (active).

As to `Clc1c(OCCCn2ccnc2)ccc2ccccc12`, the inhibition was 5.1%.

As for `O=C(NC(=S)Nc1ccc(NC(=O)c2cccs2)cc1)c1ccc([N+](=O)[O-])cc1`, the inhibition is 6.3%.

Consider `O=c1[nH]c(CCl)nc2cc(-c3ccc(Cl)cc3)sc12`, for which the inhibition is 29.5%.

For `O=C(c1cccs1)C1C(c2ccc(Br)cc2)NC(=S)NC1(O)C(F)(F)F` (stereo not given), the inhibition is -1.18%.

Take `O=C(NCc1cccnc1)Nc1cccc(NC(=O)NCc2cccnc2)c1F`: the inhibition is -0.181%.

For `CC1CN(S(=O)(=O)c2cccc(C(F)(F)F)c2)CN1C(=O)N1CCOCC1` (stereo not given), the inhibition is 0.316%.

With `Oc1ccc(N=Nc2nccs2)c(O)c1`, the inhibition was 3.07%.

As for `O=C(O)c1cccc(N=NN2CCCCCC2)c1`, the inhibition is 5.53%.

For `COc1ccc(/C=C/C(=O)c2ccc(NS(=O)(=O)c3ccc(C)cc3)cc2)cc1O`, the inhibition is 31.2%.

For `COc1nc(NC2CCCCC2)nc(N2CCCCCC2)n1`, the inhibition is 75.9% (active).

Turning to `CN(CCO)c1ccc(/C=N/Nc2nncc3ccccc23)cc1`, the inhibition was 68.8% (active).

As to `O=S(=O)(c1cccc(C(F)(F)F)c1)N1CCN(c2cnccn2)CC1`, the inhibition was 0.567%.

With `COc1ccc(N2CCN(C(C)=C3C(=O)c4ccccc4C3=O)CC2)cc1`, the inhibition was 0.489%.

In the case of `Cc1ccc2c(c1)c1ncnc(N3CCc4ccccc4C3)c1n2C`, the inhibition was 47.1%.

For the molecule `O=C(C1CCCO1)N(c1ccc(F)cc1)C1C=CS(=O)(=O)C1` (stereo not given), the inhibition is -0.303%.

As to `Cc1cc(C)cc(OCC(=O)Nc2cc(NC(=O)COc3cc(C)cc(C)c3)cc(C(=O)O)c2)c1`, the inhibition is 26%.

Turning to `Cc1cccc(NC(=S)Nc2ccc(Br)cc2)c1`, the inhibition was 5.45%.

Take `O=C(CSc1ccc(-c2ccccn2)nn1)Nc1ccccc1`: the inhibition was -3.36%.

As for `Cc1cc(C)cc(N(CCC#N)C(=O)CN2C(=O)NC3(CCCC3)C2=O)c1`, the inhibition is -1.7%.

In the case of `COc1ccc(NC(=O)CCCC(=O)c2ccccc2)cc1`, the inhibition is 1.96%.

With `O=C(O)c1cccnc1Sc1ncnc2sc3c(c12)CCC3`, the inhibition was -1.33%.

With `C=CCNC(=O)c1ccc2c3n(nc2c1)-c1ccc(C)cc1CO3`, the inhibition is -8.54%.

Consider `COc1cc(C=O)ccc1Oc1nnnn1-c1ccccc1`, for which the inhibition is 24.2%.

Take `COc1cccc(N(C(=O)c2snc(C(N)=O)c2N)C(C(=O)NCC2CCCO2)c2c[nH]c3ccccc23)c1` (stereo not given): the inhibition is 3.94%.

As for `COc1cccc(NC(=O)C2C(c3ccccc3)C2(Cl)Cl)c1` (stereo not given), the inhibition is 31.8%.

Take `Cc1cc(C)c(NC(=O)c2oc3ccccc3c2COc2ccccc2)c(C)c1`: the inhibition was 58.7% (active).

Consider `CN(c1ccccc1)S(=O)(=O)c1cc(C(=O)OCC(=O)N2CCN(C(=O)c3ccco3)CC2)ccc1Cl`, for which the inhibition was -0.977%.

On to `Cc1ccc2nc(-c3ccncc3)cc(C(=O)Nc3ccncc3)c2c1`, for which the inhibition was 1.9%.

As for `COc1cccc2sc(NNC(=O)c3nc4ccccc4s3)nc12`, the inhibition was 92.6% (active).

`CC(C)S(=O)(=O)c1csc(NC(=O)Nc2ccc(Cl)cc2)c1Cl`: the inhibition is 60% (active).

As for `Cc1ccc(OCc2nnc(SC3CCc4ccccc4C3=O)n2C)cc1` (stereo not given), the inhibition was 1.05%.

Regarding `COC(=O)c1cc(OC)ccc1-c1ccc(OC)cc1`, the inhibition was 11%.

Regarding `COc1ccccc1C1C(C(N)=O)=C(C)Nc2nc(CCCO)nn21` (stereo not given), the inhibition was -3.27%.

For the molecule `CCOC(=O)C1=C(CCc2ccccc2)NC(=O)NC1c1ccc2ccccc2c1` (stereo not given), the inhibition is 19.2%.

Regarding `Cc1cc(N/N=C\c2ccc(Br)cc2)nc(-n2nc(C)cc2C)n1`, the inhibition is 102% (active).

With `Cc1onc(-c2ccccc2)c1C(=O)NNC(=S)NC(=O)c1ccc(F)cc1`, the inhibition was 7.91%.

Turning to `CC1CN(C(=S)Nc2ccccc2F)CC(C)O1` (stereo not given), the inhibition was -2.73%.

Take `O=C(/C=C/c1cccc([N+](=O)[O-])c1)N1CCN(Cc2ccccc2)CC1`: the inhibition is 2.48%.

As for `CCOc1ccc(NC(=O)NNC(=O)c2ccc(Cl)cc2Cl)cc1`, the inhibition is -4.81%.

As for `CC(C)(C)C(=O)NNC(=O)c1ccc(Oc2cc(Cl)cc(Cl)c2)o1`, the inhibition is 0.127%.

Turning to `NNC(=O)c1ccc(COCC(F)(F)C(F)F)cc1`, the inhibition was -2.77%.

For `CCOC(=O)C1CCN(C(=O)COC(=O)C2CCN(S(=O)(=O)c3ccc4c(c3)OCCO4)CC2)CC1`, the inhibition was 19.6%.

For the molecule `COc1cc2ccccc2cc1C(=O)Nc1ccc(NC(=O)c2cccs2)cc1`, the inhibition was 64.7% (active).

In the case of `CCN(CC)S(=O)(=O)c1ccc(N2CCOCC2)c(NC(=O)C2COc3ccccc3O2)c1` (stereo not given), the inhibition was 2.77%.

Regarding `COc1ccc(C(=O)/C=C/c2ccc(-c3ccccc3)cc2)cc1CSCC(=O)O`, the inhibition is 51.6% (active).

In the case of `CCCCSc1nc2c(c(=O)n1CC)SC(C)C2` (stereo not given), the inhibition is -4.67%.

With `O=C(N/N=C/c1ccc([N+](=O)[O-])o1)c1cccc(S(=O)(=O)N2CCOCC2)c1`, the inhibition is 5.79%.

For `O=C(CN(CC1CCCO1)C(=O)CNS(=O)(=O)c1ccc(Cl)cc1)NCc1ccccc1` (stereo not given), the inhibition was -3.12%.

On to `COc1ccc(NC(=O)CS(=O)(=O)c2ccccc2)cc1`, for which the inhibition is -4.25%.

As to `Cc1nnc(SCC(=O)Nc2cccc(N)c2)n1-c1ccccc1`, the inhibition was 8.19%.

As to `O=S(=O)(Nc1ccc(-c2ccc(N3CCOCC3)nn2)cc1)c1cc(Cl)ccc1Cl`, the inhibition was 18.8%.

As for `Cc1occc(=O)c1OCc1c(Cl)cccc1Cl`, the inhibition is 1.59%.

As for `Cc1ccc(C)c(N2CCN(C(=O)CCCCn3c(=O)[nH]c4ccccc4c3=O)CC2)c1`, the inhibition is 10.5%.

On to `Cc1nn(C)c(C)c1S(=O)(=O)N1CCC(CO)(Cc2ccc(Cl)cc2)CC1`, for which the inhibition is -2.57%.

On to `Cc1ccc(C(=O)O)cc1NC(=O)c1ccc(Cn2nc(C)c(Cl)c2C)o1`, for which the inhibition was 5.19%.

In the case of `COc1ccc(CC(=O)N/N=C/c2cc([N+](=O)[O-])cc(Br)c2O)cc1`, the inhibition was 61.6% (active).

Take `O=C(N/N=C/c1cc(Br)c(O)c([N+](=O)[O-])c1)C(O)(c1ccccc1)c1ccccc1`: the inhibition was 4.7%.

Turning to `Cc1ccc(-c2noc(CNC(=O)c3ccoc3C)n2)cc1`, the inhibition was 0.278%.

For the molecule `CC(C)c1ccc2c(c1)c(SC(C)(C)C)c(CC(C)(C)C(=O)O)n2Cc1ccc(Cl)cc1`, the inhibition is 109% (active).

Take `Oc1ccccc1C1=NN(c2ccccc2)C(c2ccccc2)C1` (stereo not given): the inhibition was 93.5% (active).

As for `COC(=O)c1ccc(Oc2nc(Nc3ccc(F)cc3)nc(N3CCCC3)n2)cc1`, the inhibition is 18.8%.

For `CN(C(=O)CN1C(=O)NC(C)(CCc2ccccc2)C1=O)c1ccccc1` (stereo not given), the inhibition was -1.34%.

For the molecule `COc1ccc(C(=O)NC2CC2)cc1OC1CCN(Cc2cnn(C)c2)CC1`, the inhibition was 7.48%.

For `Cc1ccc(-c2csc(NNC(=O)c3ccccc3)n2)cc1`, the inhibition was 55.1% (active).

Regarding `Oc1ccc(CN2CCN(c3ncccn3)CC2)cc1`, the inhibition is -0.583%.

For the molecule `COc1ccc(C(=O)NC2=NCCS2)c(OC)c1`, the inhibition was -2.91%.

`CCc1c(O)cc2n(c1=O)-c1ccccc1C2(C)C`: the inhibition was 17.4%.

In the case of `CNC(=O)c1nnn(-c2ccccc2)c1C(=O)NC`, the inhibition is 3%.

For `COc1cc(C(=O)NCC(=O)N2CC=C(c3ccccc3)CC2)cc(OC)c1OC`, the inhibition was 9.79%.

As for `C=CCn1c(SCC(=O)/C(C#N)=C(\C)N)nc2sc(C)c(C)c2c1=O`, the inhibition is 58.1% (active).

Consider `Cc1ccc2c(c1)-c1c(ssc1=S)C(C)(C)N2C(=O)CN1C(=O)c2ccccc2C1=O`, for which the inhibition is 24.3%.

For the molecule `Cc1ccc(NC2=C(Cl)C(=O)OC2OC(=O)c2ccccc2C)cc1` (stereo not given), the inhibition was 66% (active).

On to `COc1ccc(Nc2ncnc3sc(-c4ccccc4)cc23)c(OC)c1`, for which the inhibition was 17.7%.

Consider `N#Cc1c(-c2ccccc2)nc(SCc2ccc([N+](=O)[O-])cc2)[nH]c1=O`, for which the inhibition is 15.1%.

Turning to `CCOC(=O)c1c(-c2ccccc2)oc2cc(Br)c(O)cc12`, the inhibition was 12.5%.

With `C#CCNC(=O)C1=C[C@@H](c2ccccc2)[C@H](CCCO)[C@@H](OCC)O1`, the inhibition was 0.924%.

On to `O=C(CC1SC(=Nc2ccccc2F)N(CCN2CCOCC2)C1=O)Nc1ccc(F)cc1F` (stereo not given), for which the inhibition is -5.01%.

For the molecule `COCc1c(C(=O)OCc2c(C)noc2C)oc2ccccc12`, the inhibition is 2.6%.

Take `Cc1cc(C(=O)CCC(=O)NNC(=O)c2ccccc2O)c(C)s1`: the inhibition was 12.7%.

As to `COc1ccccc1CCC(=O)OCC(=O)N1CCN(S(=O)(=O)c2ccc(C)cc2C)CC1`, the inhibition is -9.85%.

Turning to `CCCCCCc1ccc(O)cc1O`, the inhibition is 9.42%.

In the case of `C=Cc1ccc(C(=O)N2CCCC(CCC(=O)N3CCN(c4ccccn4)CC3)C2)cc1` (stereo not given), the inhibition is 4.83%.

For `COc1cc2c3c(c1)/C(=C1/SC(=S)NC1=O)C(=O)N3C(C)(C)C=C2C`, the inhibition is 61.3% (active).

For `COc1ccc(S(=O)(=O)N2CCCCC2)cc1NC(=O)C1CC(=O)N(c2ccc3c(c2)OCCO3)C1` (stereo not given), the inhibition was 14.5%.

For `COc1c(N2CCN(C(=S)Nc3ccccc3F)C(C)C2)c(F)cc2c(=O)c(C(=O)O)cn(C3CC3)c12` (stereo not given), the inhibition is 104% (active).

Consider `CC(C)=CCCC1(C)C=Cc2c(ccc3c2[nH]c2cc(O)c(C)cc23)O1` (stereo not given), for which the inhibition was 112% (active).

In general, inhibition refers to the change of the read-out against control, counted positive when it falls.
